# PubChem BioAssay
# Some of the results follow. Values without a mark were called inactive. Calls of active or inactive are those of the source.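 The calls were made as follows, unless noted: active = mean inhibition above about 50% in the one-dose retest (limit read from the data); inactive = the rest.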
# Assays:
# [1] = target: Sentrin-specific protease 8 (Homo sapiens) (UniProt Q96LD8); assay: human SENP8 peptidase blockers, hit retest – biochemical, luminescence, single concentration, confirmation (AID 488912;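 active = mean inhibition across replicates above about 50%, limit read from the data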); settings: Recombinant SENP8, Z-RLRGG-aminoluciferin luminescence, 60 min; at 12.5 µM; hits give high values
# [2] = target: Sentrin-specific protease 6 (Homo sapiens) (UniProt Q9GZR1); assay: inhibition of human SENP6 catalytic domain – biochemical, luminescence, single concentration, confirmation (AID 488915); settings: recombinant SENP6, Z-RLRGG-aminoluciferin luminescence; at 12.5 µM; hits give high values
# [3] = target: Sentrin-specific protease 7 (Homo sapiens) (UniProt Q9BQF6); assay: human SENP7 peptidase blockers, hit retest – biochemical, luminescence, single concentration, confirmation (AID 488917); settings: recombinant SENP7, Z-RLRGG-aminoluciferin luminescence, 40 min; at 12.5 µM; hits give high values
# Caspase-3 (Homo sapiens) = Caspase-3 (Homo sapiens) (UniProt P42574); assay: human caspase-3 activity blockade, out-of-family – biochemical, single concentration, selectivity assay for SENP inhibitor project, confirmation (AID 488918;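 active = mean inhibition above about 50%, limit read from the data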;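 also: plate controls were enzyme with DMSO for no effect and wells without caspase-3 for full effect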); settings: purified caspase-3, Z-DEVD-aminoluciferin luminescence, 60 min; at 12.5 µM; hits give high values
# [4] = Ultra-Glo luciferase signal interference – biochemical, single concentration, SENP8 reaction pre-completed, artefact control for SENP inhibitor project, confirmation (AID 488919;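 active = mean inhibition above about 50% when retested at one dose, limit read from the data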;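 also: plate controls were DMSO wells with completed reaction for no effect and substrate without enzyme for full effect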); settings: Pre-incubated SENP8/Z-RLRGG-aminoluciferin, luciferase luminescence interference; at 12.5 µM; hits give high values
# [5] = apoptosome-driven caspase-3 activation blockers – biochemical, fluorescence, DEVD-Rh110, 20 µM, confirmation (AID 504614;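 active = mean inhibition of at least 40% at 20 µM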;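 also: plate controls were DMSO wells for no effect and DEVD-CHO caspase inhibitor control wells for full effect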); settings: reconstituted apoptosome, caspase-3 DEVD-Rh110 fluorescence; at 20 µM; hits give high values
# [6] = detection-step artefacts after completed caspase reaction – biochemical, fluorescence, Rh110, 20 µM, artefact control for Apaf-1 inhibitor project, confirmation (AID 504615;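 active = signal rise of 40% or more at 20 µM, treated as a fluorescence artifact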); settings: quenched caspase reaction, at 20 µM, hits give high values
# Chain of Sentrin-specific protease 8 (Homo sapiens) (Q96LD8 whole entry, looked up, the tested form may be a part): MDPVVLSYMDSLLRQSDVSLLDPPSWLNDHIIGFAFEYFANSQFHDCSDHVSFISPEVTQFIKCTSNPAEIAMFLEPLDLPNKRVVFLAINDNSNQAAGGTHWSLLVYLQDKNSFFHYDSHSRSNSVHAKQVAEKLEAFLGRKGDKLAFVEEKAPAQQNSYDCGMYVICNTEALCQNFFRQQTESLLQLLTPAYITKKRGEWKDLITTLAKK
# Chain of Sentrin-specific protease 7 (Homo sapiens) (Q9BQF6 706-1050 limits assumed): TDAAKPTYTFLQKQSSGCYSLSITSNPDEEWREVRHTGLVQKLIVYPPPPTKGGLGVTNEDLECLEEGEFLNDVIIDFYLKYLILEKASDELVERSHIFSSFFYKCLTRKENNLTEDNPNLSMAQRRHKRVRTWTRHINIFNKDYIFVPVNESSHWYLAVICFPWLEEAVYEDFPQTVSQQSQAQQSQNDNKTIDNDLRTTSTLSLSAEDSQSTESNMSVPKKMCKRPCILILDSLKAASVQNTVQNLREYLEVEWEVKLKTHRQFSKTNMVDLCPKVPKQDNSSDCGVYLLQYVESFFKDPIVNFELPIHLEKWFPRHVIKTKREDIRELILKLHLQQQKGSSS
# Chain of Caspase-3 (Homo sapiens) (P42574 28-227 limits assumed): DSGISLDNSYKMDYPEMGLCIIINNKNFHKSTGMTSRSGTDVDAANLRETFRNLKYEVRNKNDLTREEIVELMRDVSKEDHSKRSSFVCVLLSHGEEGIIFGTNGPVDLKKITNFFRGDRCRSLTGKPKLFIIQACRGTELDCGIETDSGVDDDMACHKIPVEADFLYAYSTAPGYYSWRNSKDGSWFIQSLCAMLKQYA
# Chain of Sentrin-specific protease 6 (Homo sapiens) (Q9GZR1 628-1112 limits assumed): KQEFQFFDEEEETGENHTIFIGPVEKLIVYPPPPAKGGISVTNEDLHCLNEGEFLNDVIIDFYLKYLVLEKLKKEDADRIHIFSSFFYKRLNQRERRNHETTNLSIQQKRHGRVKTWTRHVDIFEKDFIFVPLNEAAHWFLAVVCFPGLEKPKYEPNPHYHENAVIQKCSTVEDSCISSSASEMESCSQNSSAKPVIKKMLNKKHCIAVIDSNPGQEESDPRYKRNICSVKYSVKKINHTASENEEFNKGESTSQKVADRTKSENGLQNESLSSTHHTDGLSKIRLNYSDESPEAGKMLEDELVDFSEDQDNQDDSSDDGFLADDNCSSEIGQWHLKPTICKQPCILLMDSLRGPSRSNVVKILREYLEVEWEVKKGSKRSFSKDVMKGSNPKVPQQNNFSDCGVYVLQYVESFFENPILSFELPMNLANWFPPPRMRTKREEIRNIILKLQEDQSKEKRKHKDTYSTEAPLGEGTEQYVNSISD
Structure (SMILES),inhibition [1],inhibition [2],inhibition [3],inhibition (Caspase-3 (Homo sapiens)),inhibition [4],inhibition [5],activation (fluorescence interference) [6]
c1ccc(-c2cc(-c3ccccc3)[nH]n2)cc1,69.7% (active),64.5% (active),85.8% (active),38%,71.4% (active),,
Cc1ccccc1C(=O)Nc1ccc(N2CCCCCC2)cc1,73.8% (active),72.6% (active),91.7% (active),67.2% (active),51.9% (active),,
O=C(Nc1cc2ccccc2oc1=O)C1CCCCC1,8.2%,4.9%,19.1%,20.1%,3.7%,,
O=C1C(=O)N(CCCN2CCOCC2)C(c2ccc([N+](=O)[O-])cc2)/C1=C(\O)c1ccc2c(c1)OCCO2 (configuration not stated),-13.1%,-8.9%,-9%,-4.4%,-12.5%,,
Cc1ccc(S(=O)(=O)C(C#N)c2nc3ccccc3nc2N2CCCC2)cc1C (configuration not stated),6.9%,9.5%,4.3%,4.2%,3%,,
COc1ccc(C(=O)Nc2ccc(C3(C#N)CCCC3)cc2)cc1OC,93% (active),93.6% (active),101% (active),91.9% (active),83.2% (active),,
CCN1CC=C2C(C#N)=C(N)C(C#N)(C#N)[C@H](c3ccoc3)[C@H]2C1,-12.3%,-5.5%,-13.6%,1.7%,-10.5%,,
Cc1ccc(C(=O)N/N=C\c2cc(Br)c(Br)o2)cn1,3.5%,12.7%,8.1%,12.1%,-0.7%,4.66%,-11.2%
